# YopH PTP inh = inhibitors of Yersinia enterocolitica YopH tyrosine phosphatase; AID 898; inhibition, % (test concentration not listed); fluorescence Ex485/Em525; 140,000 tested, 0.16% active; in the data active = inhibition above about 50%
# RmlCD inh 1536 = M. tuberculosis RmlC/RmlD inhibition; P9WH09+P9WH11; RmlC+RmlD coupled enzyme assay, percent inhibition; primary screen in compound mixtures; inhibition, % at 3.6 µM; 160,000 tested, 0.03% active; in the data active = inhibition mostly above about 34%, no sharp cut-off
# Target sequence (P9WH09 whole entry, looked up): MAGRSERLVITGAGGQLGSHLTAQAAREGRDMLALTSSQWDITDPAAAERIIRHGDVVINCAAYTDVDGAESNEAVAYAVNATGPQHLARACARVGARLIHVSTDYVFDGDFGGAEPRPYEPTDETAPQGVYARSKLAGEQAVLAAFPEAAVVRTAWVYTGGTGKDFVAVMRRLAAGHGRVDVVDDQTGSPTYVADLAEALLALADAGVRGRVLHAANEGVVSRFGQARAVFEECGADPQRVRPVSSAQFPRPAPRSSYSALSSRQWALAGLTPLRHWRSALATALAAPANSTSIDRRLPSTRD
# Target sequence (P9WH11 whole entry, looked up): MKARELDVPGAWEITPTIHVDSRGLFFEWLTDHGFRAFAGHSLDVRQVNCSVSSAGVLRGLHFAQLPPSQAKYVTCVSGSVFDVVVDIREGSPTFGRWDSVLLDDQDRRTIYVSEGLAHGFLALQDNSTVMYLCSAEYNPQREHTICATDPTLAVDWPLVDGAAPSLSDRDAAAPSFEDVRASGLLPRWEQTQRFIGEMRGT
# The depositor's hits bear a star; ? = inconclusive; . = not tested or not shown. This excerpt belongs to a sample that is enriched for hits.
SMILES,YopH PTP inh,RmlCD inh 1536
N#C/C(=C\c1ccncc1)c1nc2ccccc2[nH]1,.,34*
CC(C)C(=O)Nc1nc2c(c(=O)[nH]1)CCCC2,.,-11
CN(C)c1cccc(C(=O)OCc2cc(=O)oc3cc(O)ccc23)c1,10,11
Cc1nc2sc(C(c3ccc(F)cc3)N3CCOCC3)c(O)n2n1 (configuration not stated),-21,.
CS(=O)(=O)Oc1ccc(Br)cc1/C=C1/N=C(c2ccco2)OC1=O,14,.
COc1ccc(-c2cc3nc4n(c(=O)c3s2)CCCCC4)cc1,.,-8
Cc1oc2c(CN3CCOCC3)c(O)ccc2c(=O)c1-c1ccccc1,-48,66*
Cc1csc(N2CCc3ccccc32)n1,54*,-9
CC(=O)Cn1nnc2sc(-c3ccccc3)cc2c1=O,.,-8
CCN(CC)CCCNC(CC(=O)Nc1cccc([N+](=O)[O-])c1)C(=O)O (configuration not stated),-20,2
COC(=O)C1=C(C)NC2=C(C(=O)CCC2)C1c1ccc(-c2ccsc2C(=O)OC)o1 (configuration not stated),.,-14
Nc1nnc2c(n1)CCCC2,52*,6
CC(=O)NC1=C(N(C)C2CCS(=O)(=O)C2)C(=O)c2ccccc2C1=O (configuration not stated),74*,?
COc1ccc(NC2=C(NCCO)C(=O)c3ccccc3C2=O)cc1,78*,1
COc1ccc2c(Cl)c(C(=O)NCCCn3ccnc3)sc2c1Cl,-2,.
CC(Sc1ccccc1)C(=O)NN=C1CCCCCCC1 (configuration not stated),.,10
Cc1ccc(C2CC(=O)Oc3cc(O)ccc32)cc1 (configuration not stated),-14,.
O=C(c1ccccc1)c1ccncc1,-30,.
CN(C)c1c2ccccc2nc2c(F)c(F)c(F)c(F)c12,.,41*
COc1ccc(CCNC(=O)Nc2ccc([N+](=O)[O-])cc2)cc1OC,.,4
O=Cc1ccc(OCc2nnsc2Cl)cc1,.,-11
O=c1oc2c(CN3CCOCC3)c(O)ccc2c2c1CCCC2,-14,44*
COc1cccc(-c2nc(CS(=O)(=O)CC(=O)N3CCc4ccccc4C3)c(C)o2)c1,80*,7
COc1ccc(N2C(=O)[C@H]3[C@@H](C2=O)C2c4ccccc4C=NN2[C@H]3C(=O)C(C)(C)C)cc1 (some centres not stated),.,11
COc1cc(NCc2ccccc2O)c2ncccc2c1,.,6
SMILES,YopH PTP inh,RmlCD inh 1536
COc1cc2c(C#N)c(N3CCCC3)nc(N)c2c(N)n1,.,4
O=C1C2=C(c3ccccc31)[N+](=O)C1CCCCC1N2[O-] (configuration not stated),15,-5
CCOC(=O)Oc1ccc2oc(=O)cc(C)c2c1,67*,-8
CCCCN(C)C(=O)c1nc2ccccn2c1CN1CCN(C(=O)c2cccs2)CC1,.,0
CC(=O)N(C1=C(N2CCOCC2)C(=O)c2ccccc2C1=O)c1ccc(C(=O)O)cc1,.,-3
Oc1ccc(C=Nc2ccc3ncccc3c2)c(O)c1,72*,-6
COc1ccc(-c2cc(=NCCC(=O)O)c3cc(C)ccc3o2)cc1,.,32*
CC1=CC(=C(C#N)c2nc3ccccc3s2)C=C(C)N1c1ccc(F)cc1,65*,-7
Oc1ccc(C=Nc2cccc3ncccc23)c(O)c1,-43,6
O=C(N/N=C/c1cccc([N+](=O)[O-])c1)c1ccccc1-n1cccc1,.,6
O=C1C(=O)c2ccccc2-c2ccccc21,100*,-5
CC(=O)NC1=C(NC2CCS(=O)(=O)C2)C(=O)c2ccccc2C1=O (configuration not stated),-3,11
COc1ccc(NCc2ccc([N+](=O)[O-])s2)c(OC)c1,76*,-10
FC(F)Oc1ccc(NC(=S)NCc2ccccc2)cc1,-21,3
COc1ccccc1NC(=O)N1CCCC1,.,9
CC(OC(=O)Cc1n[nH]c(=O)c2ccccc12)C(=O)Nc1cccc([N+](=O)[O-])c1 (configuration not stated),.,5
COC(=O)C1C(C(C)C)N(c2ccccc2)OC1(C)O (configuration not stated),59*,-4
COc1ccc(/C=N/Nc2nc(-c3ccc(C)cc3)c(NC(C)=O)s2)cc1OC,.,5
CC1=C(C(=O)OCC(C)C)C2(O)C(=O)c3ccccc3C2(O)N1 (configuration not stated),69*,.
CCN(CC)c1ccc(/C=N/Nc2ccc(C)cc2)c(O)c1,83*,11
Cc1ccc2c(c1)nnn2C1CCN(C(=O)c2ccccc2F)CC1,.,-14
CCN1C(=C2C(=O)c3ccccc3C2=O)C=Cc2ccccc21,-3,-38
O=C(/C=C/c1ccc([N+](=O)[O-])cc1)Nc1ncc([N+](=O)[O-])s1,.,-9
OCCC1CN(Cc2ccc3c(c2)CCO3)CCN1C1CCCC1 (configuration not stated),.,-10
O=C(O)c1ccc(NC2=C(N3CCOCC3)C(=O)c3ccccc3C2=O)cc1,76*,-11
SMILES,YopH PTP inh,RmlCD inh 1536
COc1ccc(OC)c(NC(=O)c2cc(-c3ccc(C)cc3O)n[nH]2)c1,92*,8
O=C(NC1(O)C(=O)c2ccccc2C1=O)c1c(Cl)cccc1Cl,.,-3
CN1CCc2c(sc3c2C(=O)NC(c2ccco2)N3)C1 (configuration not stated),-31,.
COc1ccc2c(c1OC)C(=O)OC2C1c2c(cc3c(c2OC)OCO3)CCN1C (configuration not stated),-20,19
COc1ccc(N(CC(=O)NC2CCCCC2)C(=O)CNC(=O)c2ccco2)cc1,.,-4
CN(C)S(=O)(=O)c1ccc(S(=O)(=O)Nc2ccc3c(c2)oc2ccccc23)cc1,6,-1
Cc1ccc(NC2=C(N3CCOCC3)C(=O)c3ccccc3C2=O)cc1,89*,-6
COc1cc(C(=O)N2CCN(c3ccccc3)CC2)c([N+](=O)[O-])cc1OC,.,14
O=C(Nc1ncc(Cl)cc1Cl)c1c(F)cccc1Cl,.,-12
Cc1ccnc(SCC(=O)Nc2sc3c(c2C#N)CCC(C(C)(C)C)C3)n1 (configuration not stated),1,.
O=[N+]([O-])c1ccc(-c2csc3[n+]2CCS3)cc1,51*,.
Cc1cc(F)ccc1S(=O)(=O)Nc1ccccc1C(=O)NCc1cccnc1,.,24
CSc1ccc(/C=N/N2CCN(Cc3ccccc3)CC2)cc1,.,6
CCOC(=O)CNC(=O)Cn1c(C)cc2ccccc2c1=O,12,47
O=C1CC(c2ccccc2)c2cc(O)ccc2O1 (configuration not stated),70*,.
CCNC(=S)NNc1nc(N2CCCCC2)nc(N2CCOCC2)n1,.,2
O=C1C(=O)N(Cc2ccccc2)C(=O)N1CCN1C(=O)c2ccccc2C1=O,.,-3
COc1cc(NCCCCCCCN)c2ncccc2c1,52*,.
FC(F)(F)c1nnc2ccc(Sc3ccccn3)nn12,.,-9
CC(=O)Nc1ccc2c(c1)CN(c1cc(C)ccc1C)CO2,-23,6
Cc1[nH]n(-c2ccccc2)c(=O)c1C(C[N+](=O)[O-])c1ccc(F)cc1 (configuration not stated),-4,-9
Cc1ccc([N+](=O)[O-])cc1S(=O)(=O)n1ccnc1C,.,10
O=C(O)c1cccc(NC2=C(Cl)C(=O)c3ccccc3C2=O)c1,.,-2

# Source: PubChem (several laboratories)
